Reference: the supplement of paper PMC10849652
The full data set covers some 7,900 targets. This sample favours those with a hit. About 0.6% of all pairs of compound and target were hits.

How the values were obtained:
Test in all cases: log2 fold change, soluble protein after heating vs DMSO (PISA); higher = thermal stabilisation; K562 cells, 10 uM, 30 min; active = over 0.2 and 3.5 SD of the protein, either way, in both replicates (recomputed)
[1] = compound: COC1=CC=C(C=C1)CN2C=CC3=C2C=C(C=C3)C(=O)NO
Method in brief: (§1)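 Values are thermal stability changes relative to control samples and are taken from duplicates. They are stated as log2 fold changes. Before quantification by TMTpro 16plex LC-MS/MS with equalised channel sums, K562 cells at 2×10^6 cells/mL were treated with 10 μM compound for 30 min, heated in aliquots for 3 min across 48°C-58°C, pooled, extracted in PBS with 0.5% NP-40 at 4°C, and centrifuged at 21,000xg for 90 min to give the soluble supernatant.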

[2] = compound: CON(C)C(=O)N1N=C(c2cc(F)ccc2F)S[C@@]1(CCCN)c1ccccc1 [filanesib]
Method in brief: as §1

[3] = compound: CO[C@H]1C[C@@H]2CC[C@@H](C)[C@@](O)(O2)C(=O)C(=O)N2CCCC[C@H]2C(=O)O[C@H]([C@H](C)C[C@@H]2CC[C@H](n3cnnn3)[C@H](OC)C2)CC(=O)[C@H](C)/C=C(\C)[C@@H](O)[C@@H](OC)C(=O)[C@H](C)C[C@H](C)/C=C/C=C/C=C/1C [zotarolimus]
Method in brief: as §1

[4] = compound: COc1cc(C(=O)O)ccc1NC(=O)[C@@H]1N[C@@H](CC(C)(C)C)[C@](C#N)(c2ccc(Cl)cc2F)[C@H]1c1cccc(Cl)c1F [idasanutlin]
Method in brief: as §1

[5] = compound: COc1cc(Nc2ncc3c(n2)-c2ccc(Cl)cc2C(c2c(F)cccc2OC)=NC3)ccc1C(=O)O [alisertib]
Method in brief: as §1

[6] = compound: COc1cc2nc(-c3cc(F)ccc3O)nc(N[C@@H]3CNC[C@H]3C(C)(C)O)c2cc1OC
Method in brief: as §1

[7] = compound: COc1cc2ncnc(Nc3ccc(F)c(Cl)c3)c2cc1OCCCN1CCOCC1 [gefitinib]
Method in brief: as §1

[8] = compound: COc1cccc2cc(-c3nc([C@H]4CC[C@H](C(=O)O)CC4)n4ncnc(N)c34)[nH]c12
Method in brief: as §1

[9] = compound: CS(=O)(=O)CCNCc1ccc(-c2ccc3ncnc(Nc4ccc(OCc5cccc(F)c5)c(Cl)c4)c3c2)o1 [lapatinib]
Method in brief: as §1

[10] = compound: CS(=O)(=O)N1CCN(Cc2cc3nc(-c4cccc5[nH]ncc45)nc(N4CCOCC4)c3s2)CC1 [pictilisib]
Method in brief: as §1

[11] = compound: CS(=O)(=O)c1ccc(-c2cnc(N)c(C(=O)Nc3ccccc3)n2)cc1
Method in brief: as §1

[12] = compound: C[C@@H](Oc1cc(-c2cnn(C3CCNCC3)c2)cnc1N)c1c(Cl)ccc(F)c1Cl [crizotinib]
Method in brief: as §1

[13] = compound: C[C@@H]1COCCN1C2=NC(=NC(=C2)C3(CC3)S(=O)(=O)C)C4=C5C=CNC5=CC=C4
Method in brief: as §1

[14] = compound: C[C@H](C1=CC=C(C=C1)C(=O)NC2=C3C=CNC3=NC=C2)N
Method in brief: as §1

[15] = compound: C[C@H](Nc1ncnc2nc[nH]c12)c1cc2cccc(Cl)c2c(=O)n1-c1ccccc1 [duvelisib]
Method in brief: as §1

[16] = compound: Cc1cc(Nc2cc(CN3CCOCC3)c3nc(C)c(Cc4ccc(Cl)cc4F)n3n2)n[nH]1 [gandotinib]
Method in brief: as §1

[17] = compound: Cc1cc(Nc2cc(N3CCN(C)CC3)nc(Sc3ccc(NC(=O)C4CC4)cc3)n2)n[nH]1 [tozasertib]
Method in brief: as §1

[18] = compound: Cc1cc(SCc2sc(-c3ccc(C(F)(F)F)cc3)nc2C)ccc1OCC(=O)O
Method in brief: as §1

[19] = compound: Cc1ccc(-n2nc(C(C)(C)C)cc2NC(=O)Nc2ccc(OCCN3CCOCC3)c3ccccc23)cc1 [doramapimod]
Method in brief: as §1

[20] = compound: Cc1ccc(C(=O)N(CCCN)[C@@H](c2nc3cc(Cl)ccc3c(=O)n2Cc2ccccc2)C(C)C)cc1 [ispinesib]
Method in brief: as §1

Measured: log2 fold change

SLC25A4 (UniProt P12235)
Sequence of UniProt P12235 (P12235 whole entry, looked up): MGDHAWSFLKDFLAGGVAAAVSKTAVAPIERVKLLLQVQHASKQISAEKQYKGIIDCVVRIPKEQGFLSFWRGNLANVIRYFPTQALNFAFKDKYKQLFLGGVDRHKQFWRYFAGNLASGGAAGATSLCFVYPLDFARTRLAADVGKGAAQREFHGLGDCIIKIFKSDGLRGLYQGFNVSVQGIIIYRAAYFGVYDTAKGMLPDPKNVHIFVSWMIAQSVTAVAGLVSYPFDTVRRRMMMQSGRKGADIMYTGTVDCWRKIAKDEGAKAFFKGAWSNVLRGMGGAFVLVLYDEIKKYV
inactive: [1] -0.012 | [2] -0.024 | [3] -0.018 | [4] 0.003 | [5] 0.014 | [6] 0.039 | [7] 0.006 | [8] -0.012 | [9] -0.026 | [10] 0.115 | [11] 0.004 | [12] 0.112 | [13] 0.093 | [14] 0.01 | [15] 0.012 | [16] -0.004 | [17] -0.072 | [18] -0.034 | [19] -0.053 | [20] 0.028

SPG21 (UniProt Q9NZD8)
Sequence of UniProt Q9NZD8 (Q9NZD8 whole entry, looked up): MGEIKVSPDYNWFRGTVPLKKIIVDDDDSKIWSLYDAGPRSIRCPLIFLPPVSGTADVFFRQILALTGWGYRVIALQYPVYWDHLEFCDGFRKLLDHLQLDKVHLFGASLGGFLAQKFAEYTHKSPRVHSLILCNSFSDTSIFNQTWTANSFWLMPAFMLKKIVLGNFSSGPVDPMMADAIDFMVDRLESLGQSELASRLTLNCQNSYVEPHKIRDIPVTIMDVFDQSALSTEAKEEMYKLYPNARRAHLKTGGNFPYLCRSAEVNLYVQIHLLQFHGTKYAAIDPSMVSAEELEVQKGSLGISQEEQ
inactive: [1] -0.026 | [2] 0 | [3] 0.063 | [4] 0.03 | [5] -0.084 | [6] 0.174 | [7] 0.226 | [8] 0.011 | [9] 0.072 | [10] 0.064 | [11] 0.077 | [12] -0.24 | [13] 0.053 | [14] 0.013 | [15] 0.003 | [16] 0 | [17] 0.026 | [18] 0.052 | [19] 0.091 | [20] -0.093

STX7 (UniProt O15400)
Sequence of UniProt O15400 (O15400 whole entry, looked up): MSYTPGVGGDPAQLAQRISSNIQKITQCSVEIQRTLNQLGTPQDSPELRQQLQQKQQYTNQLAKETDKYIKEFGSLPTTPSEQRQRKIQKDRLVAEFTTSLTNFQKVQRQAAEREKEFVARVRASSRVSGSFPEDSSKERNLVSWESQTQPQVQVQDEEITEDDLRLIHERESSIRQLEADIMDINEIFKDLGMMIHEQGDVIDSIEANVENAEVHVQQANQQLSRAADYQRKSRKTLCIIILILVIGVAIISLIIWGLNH
inactive: [1] 0.065 | [2] -0.071 | [3] 0.027 | [4] -0.023 | [5] -0.048 | [6] 0.013 | [7] -0.01 | [8] 0.045 | [9] -0.002 | [10] -0.118 | [11] 0 | [12] -0.187 | [13] 0.015 | [14] -0.042 | [15] -0.023 | [16] -0.18 | [17] -0.021 | [18] -0.055 | [19] 0.04
active: [20] -0.246

SNX9 (UniProt Q9Y5X1)
Sequence of UniProt Q9Y5X1 (Q9Y5X1 whole entry, looked up): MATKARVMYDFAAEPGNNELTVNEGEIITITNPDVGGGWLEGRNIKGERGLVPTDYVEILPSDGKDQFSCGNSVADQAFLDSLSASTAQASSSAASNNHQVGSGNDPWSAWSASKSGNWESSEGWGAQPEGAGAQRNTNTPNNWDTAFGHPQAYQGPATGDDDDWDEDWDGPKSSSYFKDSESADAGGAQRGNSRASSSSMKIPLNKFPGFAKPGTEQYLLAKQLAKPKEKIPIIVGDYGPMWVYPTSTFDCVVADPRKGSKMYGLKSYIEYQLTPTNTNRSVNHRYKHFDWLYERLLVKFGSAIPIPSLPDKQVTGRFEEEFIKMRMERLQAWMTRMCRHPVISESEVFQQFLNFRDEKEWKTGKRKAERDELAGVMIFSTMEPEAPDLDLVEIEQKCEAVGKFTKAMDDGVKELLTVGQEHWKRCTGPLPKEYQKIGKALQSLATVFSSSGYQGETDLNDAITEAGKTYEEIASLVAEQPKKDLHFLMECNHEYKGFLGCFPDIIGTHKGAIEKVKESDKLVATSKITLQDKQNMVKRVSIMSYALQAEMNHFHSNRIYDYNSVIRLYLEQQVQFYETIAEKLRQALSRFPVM
inactive: [1] -0.002 | [2] -0.017 | [3] 0.004 | [4] -0.01 | [5] -0.013 | [6] 0.019 | [7] 0.038 | [8] -0.059 | [9] -0.034 | [10] -0.036 | [11] 0.013 | [12] -0.077 | [13] -0.009 | [14] 0.003 | [15] -0.039 | [16] -0.054 | [17] -0.015 | [18] 0.115 | [19] -0.009 | [20] -0.074

TIMM10 (UniProt P62072)
Sequence of UniProt P62072 (P62072 whole entry, looked up): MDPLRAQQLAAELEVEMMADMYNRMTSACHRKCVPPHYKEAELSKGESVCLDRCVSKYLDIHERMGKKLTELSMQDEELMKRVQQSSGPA
inactive: [1] -0.043 | [2] -0.038 | [3] -0.023 | [4] -0.019 | [5] 0.01 | [6] -0.12 | [7] 0.015 | [8] 0.03 | [9] -0.026 | [10] 0.008 | [11] -0.035 | [12] 0.051 | [13] 0.099 | [14] -0.006 | [15] 0.105 | [16] 0.052 | [17] 0.053 | [18] 0.027 | [19] 0.021 | [20] 0.103

STX17 (UniProt P56962)
Sequence of UniProt P56962 (P56962 whole entry, looked up): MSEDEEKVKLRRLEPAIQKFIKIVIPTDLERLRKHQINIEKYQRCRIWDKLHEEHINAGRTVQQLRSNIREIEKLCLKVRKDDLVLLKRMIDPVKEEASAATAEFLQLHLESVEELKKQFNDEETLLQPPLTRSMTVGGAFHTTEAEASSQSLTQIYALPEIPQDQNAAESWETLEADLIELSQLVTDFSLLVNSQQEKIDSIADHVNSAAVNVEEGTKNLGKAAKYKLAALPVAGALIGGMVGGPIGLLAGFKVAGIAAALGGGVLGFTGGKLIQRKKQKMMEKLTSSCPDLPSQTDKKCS
inactive: [1] 0.023 | [2] 0.013 | [3] 0.046 | [4] -0.027 | [5] -0.12 | [6] -0.081 | [7] 0.027 | [8] -0.001 | [9] 0.039 | [10] 0.093 | [11] 0.197 | [12] -0.27 | [13] 0.025 | [14] -0.171 | [15] -0.156 | [16] -0.026 | [17] -0.031 | [18] 0.001 | [19] 0.031 | [20] -0.246

TBRG4 (UniProt Q969Z0)
inactive: [1] 0.062 | [2] -0.551 | [3] -0.007 | [4] -0.021 | [5] 0.032 | [6] -0.274 | [7] -0.121 | [8] 0.073 | [9] -0.051 | [10] -0.036 | [11] -0.041 | [13] 0.137 | [14] -0.005 | [15] 0.066 | [16] -0.364 | [17] 0.04 | [18] 0.174 | [19] -0.081 | [20] -0.254
active: [12] -0.676

TANGO6 (UniProt Q9C0B7)
Sequence of UniProt Q9C0B7 (Q9C0B7 whole entry, looked up): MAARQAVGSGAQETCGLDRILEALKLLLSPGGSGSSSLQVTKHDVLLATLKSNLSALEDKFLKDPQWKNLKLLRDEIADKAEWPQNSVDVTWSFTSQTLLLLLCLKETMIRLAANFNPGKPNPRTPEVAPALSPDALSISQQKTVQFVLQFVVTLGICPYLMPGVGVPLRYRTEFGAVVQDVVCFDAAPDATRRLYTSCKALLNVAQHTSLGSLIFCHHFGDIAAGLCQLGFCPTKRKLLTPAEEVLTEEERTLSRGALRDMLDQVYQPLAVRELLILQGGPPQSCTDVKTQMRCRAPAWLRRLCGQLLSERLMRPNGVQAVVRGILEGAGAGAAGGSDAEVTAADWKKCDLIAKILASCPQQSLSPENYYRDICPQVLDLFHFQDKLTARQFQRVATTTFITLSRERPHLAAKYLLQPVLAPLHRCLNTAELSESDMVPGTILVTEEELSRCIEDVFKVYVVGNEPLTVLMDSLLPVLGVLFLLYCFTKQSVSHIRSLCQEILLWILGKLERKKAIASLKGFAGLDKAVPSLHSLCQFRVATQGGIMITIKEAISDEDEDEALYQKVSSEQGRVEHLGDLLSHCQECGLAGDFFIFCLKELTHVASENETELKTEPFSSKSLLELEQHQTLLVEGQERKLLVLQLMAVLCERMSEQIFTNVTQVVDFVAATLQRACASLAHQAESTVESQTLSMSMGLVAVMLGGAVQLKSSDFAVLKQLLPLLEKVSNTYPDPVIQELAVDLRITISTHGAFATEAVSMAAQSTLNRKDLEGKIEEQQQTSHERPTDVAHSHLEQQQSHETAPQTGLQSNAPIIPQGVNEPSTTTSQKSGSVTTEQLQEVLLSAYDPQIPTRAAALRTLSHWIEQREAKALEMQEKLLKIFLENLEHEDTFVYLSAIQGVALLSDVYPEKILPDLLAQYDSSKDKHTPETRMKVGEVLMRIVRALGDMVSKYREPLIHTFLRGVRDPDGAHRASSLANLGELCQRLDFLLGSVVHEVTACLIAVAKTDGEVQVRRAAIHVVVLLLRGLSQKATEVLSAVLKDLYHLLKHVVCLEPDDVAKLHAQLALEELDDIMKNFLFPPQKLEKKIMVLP
inactive: [1] -0.025 | [2] 0.04 | [3] 0.061 | [4] -0.112 | [5] 0.032 | [6] -0.015 | [7] -0.049 | [8] -0.036 | [9] 0.022 | [11] 0.006 | [12] -0.123 | [13] -0.022 | [15] 0.087 | [17] -0.124 | [18] 0.078 | [19] -0.004 | [20] -0.085
active: [14] 0.366

TFAM (UniProt Q00059)
Sequence of UniProt Q00059 (Q00059 whole entry, looked up): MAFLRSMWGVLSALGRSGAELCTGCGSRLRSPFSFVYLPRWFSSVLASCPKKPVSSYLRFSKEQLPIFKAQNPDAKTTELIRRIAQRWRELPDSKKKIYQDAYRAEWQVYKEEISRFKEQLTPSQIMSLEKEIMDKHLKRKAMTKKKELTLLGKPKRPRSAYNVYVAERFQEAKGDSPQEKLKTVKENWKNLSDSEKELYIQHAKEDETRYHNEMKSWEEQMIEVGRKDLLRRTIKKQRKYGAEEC
inactive: [1] -0.035 | [2] 0.048 | [3] 0.01 | [4] 0.046 | [5] -0.1 | [6] 0.015 | [7] -0.026 | [8] -0.058 | [9] -0.012 | [10] -0.04 | [11] -0.071 | [12] 0.058 | [13] -0.153 | [14] 0.117 | [15] -0.04 | [16] 0.176 | [17] 0.036 | [18] -0.034 | [19] 0.022 | [20] -0.117

TERF2IP (UniProt Q9NYB0)
Sequence of UniProt Q9NYB0 (Q9NYB0 whole entry, looked up): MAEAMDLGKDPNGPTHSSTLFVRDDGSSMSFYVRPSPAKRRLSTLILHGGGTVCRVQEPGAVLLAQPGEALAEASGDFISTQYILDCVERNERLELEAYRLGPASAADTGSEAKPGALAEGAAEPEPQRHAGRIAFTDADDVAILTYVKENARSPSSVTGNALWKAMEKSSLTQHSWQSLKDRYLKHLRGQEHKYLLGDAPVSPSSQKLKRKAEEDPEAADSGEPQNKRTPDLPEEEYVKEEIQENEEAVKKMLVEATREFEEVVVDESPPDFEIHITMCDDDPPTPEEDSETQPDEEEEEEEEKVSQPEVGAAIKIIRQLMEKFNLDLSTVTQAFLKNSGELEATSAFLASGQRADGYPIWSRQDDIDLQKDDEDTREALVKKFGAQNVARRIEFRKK
inactive: [1] -0.034 | [2] 0.052 | [3] 0.045 | [4] 0.025 | [5] -0.032 | [6] -0.119 | [7] 0.013 | [8] 0.025 | [9] -0.008 | [10] -0.036 | [11] -0.021 | [12] 0.085 | [13] -0.072 | [14] -0.099 | [15] 0.016 | [16] 0.028 | [17] 0.108 | [18] 0.005 | [19] -0.019 | [20] 0.044

SPAG9 isoform 4 (UniProt O60271)
inactive: [1] -0.02 | [2] 0.078 | [3] -0.076 | [4] -0.006 | [5] 0.062 | [7] -0.007 | [8] -0.112 | [11] 0.144 | [12] -0.061 | [14] 0.123 | [17] 0.142 | [19] 0.042 | [20] -0.128

SPPL2B (UniProt Q8TCT7)
Sequence of UniProt Q8TCT7 (Q8TCT7 whole entry, looked up): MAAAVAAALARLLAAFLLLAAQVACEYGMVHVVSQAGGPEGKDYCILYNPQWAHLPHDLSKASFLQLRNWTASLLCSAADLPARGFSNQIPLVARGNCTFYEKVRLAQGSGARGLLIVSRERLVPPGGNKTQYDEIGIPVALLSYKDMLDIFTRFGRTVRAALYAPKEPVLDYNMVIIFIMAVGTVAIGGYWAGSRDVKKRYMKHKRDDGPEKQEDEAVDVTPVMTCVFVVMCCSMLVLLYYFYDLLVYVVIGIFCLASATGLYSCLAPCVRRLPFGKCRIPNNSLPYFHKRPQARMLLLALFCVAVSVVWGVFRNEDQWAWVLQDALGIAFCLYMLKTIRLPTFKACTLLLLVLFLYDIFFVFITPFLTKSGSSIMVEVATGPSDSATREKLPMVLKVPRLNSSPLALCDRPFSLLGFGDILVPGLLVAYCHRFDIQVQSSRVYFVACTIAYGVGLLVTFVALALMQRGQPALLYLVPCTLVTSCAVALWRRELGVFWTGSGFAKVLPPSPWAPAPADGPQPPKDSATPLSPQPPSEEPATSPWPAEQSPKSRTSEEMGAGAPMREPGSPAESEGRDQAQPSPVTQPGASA
inactive: [1] 0.025 | [2] -0.223 | [3] -0.016 | [4] -0.01 | [5] -0.113 | [6] -0.05 | [7] -0.061 | [8] 0.084 | [9] -0.002 | [11] 0.049 | [12] -0.011 | [13] -0.072 | [14] 0.006 | [15] 0.031 | [16] -0.004 | [17] -0.032 | [18] -0.022 | [19] 0.01 | [20] -0.026
active: [10] 0.292

SLC25A38 (UniProt Q96DW6)
Sequence of UniProt Q96DW6 (Q96DW6 whole entry, looked up): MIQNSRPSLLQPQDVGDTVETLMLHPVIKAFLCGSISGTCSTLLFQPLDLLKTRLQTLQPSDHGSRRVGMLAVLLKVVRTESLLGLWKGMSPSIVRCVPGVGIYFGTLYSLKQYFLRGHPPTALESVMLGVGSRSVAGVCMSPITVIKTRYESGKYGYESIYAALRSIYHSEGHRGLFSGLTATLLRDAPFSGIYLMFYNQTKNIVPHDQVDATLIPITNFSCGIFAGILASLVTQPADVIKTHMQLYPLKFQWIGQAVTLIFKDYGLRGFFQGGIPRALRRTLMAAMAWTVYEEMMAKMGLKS
inactive: [1] -0.013 | [2] -0.01 | [3] -0.029 | [4] -0.069 | [5] -0.049 | [6] 0.039 | [7] 0.013 | [9] -0.02 | [10] 0.04 | [11] 0.146 | [12] 0.105 | [13] 0.045 | [14] 0.002 | [15] 0.088 | [16] -0.035 | [17] -0.003 | [18] -0.058 | [19] 0.001 | [20] 0
active: [8] 0.447
